APE1 inh: blocks human APE1 abasic DNA cleavage | AID 2517 | recombinant APE1, TAMRA/BHQ-2 abasic DNA cleavage fluorescence | P27695 | 0.35% of 350,000 active | Potency, µM (top dose mostly 65.8 µM), usual class: inhibitors; also: nearly all actives have a fitted effect of over 55% in size
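Kinetic fluorescence read (525 ex/598 em nm, three reads 60 s apart) of AP-site incision; signal = third minus first read. Enzyme 0.75 nM, dual-labelled THF duplex 50 nM, compound preincubation 15 min RT.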
BLM helicase inh: blocks DNA unwinding by human BLM helicase. Potency, µM (doses to about 56.1 µM), actives largely listed as inhibitors. recombinant BLM DNA unwinding, fluorescence dequenching. P54132. AID 2528. 0.2% of 350,000 active; also: nearly all actives have a fitted effect of over 35% in size
FEN1 inh: blocks human flap endonuclease 1. Recombinant FEN1 flap cleavage, fluorescence, 15 min. Potency, µM (highest dose often 114 µM), usual class: inhibitors. 0.35% of 390,000 active; also: nearly all actives have a fitted effect of over 65% in size
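Compounds are tested as a concentration series against 10 nM FEN1; after a 15 min room-temperature preincubation, 50 nM substrate starts cleavage, with plate reads at 0 and 15 min. Normalized responses are fitted by a Hill equation.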
WRN inhibitor: blocks human WRN helicase | Q14191 | WRN helicase unwinding, fluorescent forked duplex, kinetic | Potency, µM (series often up to 114 µM), hits mostly inhibitors | 0.46% of 360,000 active; also: nearly all actives have a fitted effect of over 55% in size
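WRN at 20 nM final was preincubated with compound for 15 min at room temperature; reaction started with 100 nM forked duplex oligonucleotide carrying fluorophore and quencher plus 2 mM ATP (final). Unwinding followed kinetically by red fluorescence (ex 525/em 598 nm).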
PI5P4Ka inh: blocks human PI5P4K alpha kinase activity; P48426; PI5P4Kalpha enzyme, ADP-Glo luminescence, 60 min; hits give low values; max response, %; 1.2% of 330,000 active; active = max response of -50% or lower; inconclusive = between -30% and -50%; inactive = -30% or higher; also: value at the top dose of about 77 µM
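Single end-point luminescence (ADP-Glo) quantified ADP from PI5P4Kalpha turnover; ATP 5 microM final, 1 h at RT, 0.1% CHAPS and 0.28 mM EGTA in HEPES pH 7.4.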
RECQ1 helicase: blocks DNA unwinding by human RECQ1. RECQ1 DNA unwinding, red fluorescence kinetic read. Potency, µM (doses to about 57.3 µM), hits mostly inhibitors. 0.54% of 240,000 active. AID 2549; also: nearly all actives have a fitted effect of over 30% in size
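50 nM RECQ1T1 preincubated 15 min with compound in Tris pH 8.0 buffer with MgCl2, DTT, Tween-20 and 2.5 ug/ml poly(dI-dC); started with 200 nM TAMRA/BHQ-2 forked duplex and 2 mM ATP. Unwinding read as fluorescence (525/598 nm), two reads 2 h apart.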
A number is an active result; [ ] = remark or other dose. Most compounds without a hit are left out; they make up all but 1.5% or so of the library. Unless noted, calls follow the shape of the dose curve; as a rule, active = well fitted curve in the direction sought with a large enough effect; inconclusive = small, poorly fitted or top-dose-only effect, or another doubt; inactive = no such curve, though single readings can be large; an effect the other way counts as inactive or inconclusive.

What do the screens show for `CCOC(=O)C1C(c2ccc3c(c2)OCO3)NC(=O)NC1(O)C(F)(F)F` (configuration not stated)?
APE1 inh: inactive; BLM helicase inh: inactive; FEN1 inh: inactive; WRN inhibitor: inactive; PI5P4Ka inh: -53; RECQ1 helicase: inactive

What do the screens show for `O=C1/C(=C/c2ccccn2)SC(=S)N1Nc1ncc(C(F)(F)F)cc1Cl`?
FEN1 inh: inactive; WRN inhibitor: inactive; PI5P4Ka inh: -66

Results for COc1ccc(-c2cc(C(=O)Nc3ccc(C#N)cc3)no2)cc1 ?
BLM helicase inh: inactive; FEN1 inh: inactive

What do the screens show for `Cn1c2ccccc2c(=O)c2c(=O)n(C3CCCCC3)c(-c3cccs3)nc21`?
APE1 inh: inactive; BLM helicase inh: inactive; FEN1 inh: 56.2µM; WRN inhibitor: inactive; RECQ1 helicase: inactive

What do the screens show for `CCc1ccc(-n2c(=O)c3c4c(sc3n(CC(=O)N3CCC(C)CC3)c2=O)CCC4)cc1`?
BLM helicase inh: inactive; FEN1 inh: inactive

Results for O=C(/N=C1\NC(=O)C(F)(C(F)(F)F)S1)NC1CCCCC1 (configuration not stated) ?
APE1 inh: inactive; BLM helicase inh: inactive; FEN1 inh: inactive; WRN inhibitor: 50.1µM; PI5P4Ka inh: -61.1; RECQ1 helicase: inactive

Results for CCOc1ccccc1N1CCN(C/C=C/c2ccc(N(C)C)cc2)CC1 ?
APE1 inh: inactive; BLM helicase inh: inactive; FEN1 inh: inactive; WRN inhibitor: inactive; PI5P4Ka inh: inactive; RECQ1 helicase: inactive

What do the screens show for `Cc1ccc(C)c(NC(=O)N2CCN(C(=O)c3nsc4ccccc34)CC2)c1`?
BLM helicase inh: inactive; FEN1 inh: inactive

What do the screens show for `COc1ccc(OC)c(C2=Nn3c(nnc3-c3ccc(OC)c(OC)c3)SC2)c1`?
APE1 inh: inactive; BLM helicase inh: inactive; RECQ1 helicase: inactive

How did CN(C(=S)NC(=O)c1ccc(Cl)cc1)C1CCCCC1 do in these assays?
APE1 inh: inactive; BLM helicase inh: inactive; FEN1 inh: inactive; WRN inhibitor: inactive; PI5P4Ka inh: -98

How did COc1ccc(CCNC(=O)CSc2ccsc2[N+](=O)[O-])cc1OC do in these assays?
APE1 inh: inactive; BLM helicase inh: inactive; FEN1 inh: inactive; WRN inhibitor: inactive; PI5P4Ka inh: inactive; RECQ1 helicase: inactive

How did CCCN1C(=O)c2ccccc2NC1c1ccc(OC)c(COc2cccc(C)c2C)c1 (configuration not stated) do in these assays?
FEN1 inh: inactive

Results for CC[C@H](NC(=O)[C@H](CCCN=C(N)N)NC(=O)[C@H](Cc1c[nH]c2ccccc12)NC(=O)[C@@H](N)CS)C(=O)N[C@@H](CCCN=C(N)N)C(=O)N[C@@H](Cc1ccc(O)cc1)C(N)=O ?
APE1 inh: inactive; BLM helicase inh: inactive; RECQ1 helicase: inactive

What do the screens show for `CCc1ccc(Nc2nnc(SCC(=O)NC(=O)CN3CCCC3=O)s2)cc1`?
APE1 inh: 13µM; FEN1 inh: inactive; WRN inhibitor: inactive; PI5P4Ka inh: inconclusive

Results for O=C(O)c1cc2ccc(O)cc2oc1=O ?
WRN inhibitor: inactive; PI5P4Ka inh: inactive

What do the screens show for `COc1ccc2cc(C#N)c(=O)oc2c1`?
APE1 inh: inconclusive; BLM helicase inh: inactive; RECQ1 helicase: inactive

What do the screens show for `C=C(/C=C/c1ccc(N(C)C)cc1)c1nc2ccccc2s1`?
FEN1 inh: 25.1µM

Results for CC(=O)c1nn(-c2ccccc2)cc1C(=O)c1cccc(Br)c1 ?
APE1 inh: inactive; BLM helicase inh: inactive; FEN1 inh: inactive; WRN inhibitor: inactive; PI5P4Ka inh: inactive; RECQ1 helicase: inactive

How did N#CC(=C(/N)Sc1ccccc1N)/C(C#N)=C(\N)Sc1ccccc1N do in these assays?
APE1 inh: inactive; RECQ1 helicase: inactive

What do the screens show for `O=[N+]([O-])c1ccccc1-c1ccc(/C=N/n2cnnc2)o1`?
APE1 inh: inactive; BLM helicase inh: inactive; FEN1 inh: inactive; WRN inhibitor: inactive; RECQ1 helicase: inactive

How did COc1ccc(Cc2nnc(Nc3ccccc3)s2)cc1Br do in these assays?
APE1 inh: inactive; BLM helicase inh: inactive; FEN1 inh: inconclusive; WRN inhibitor: 56µM; PI5P4Ka inh: inactive

How did COc1ccc(CNc2ncnc3ccc(-c4ccoc4)cc23)c(OC)c1 do in these assays?
APE1 inh: inactive; BLM helicase inh: inactive; RECQ1 helicase: inactive

Compound activity deposited in PubChem BioAssay by National Center for Advancing Translational Sciences (NCATS).
